# Source: PubChem (National Center for Advancing Translational Sciences (NCATS))
# Hits are enriched below; roughly 21% of the tested compounds scored in any of these assays.
# SARS PLP yeast = inhibitors of SARS-CoV papain-like protease in yeast. S. cerevisiae expressing SARS-CoV PLpro, growth rescue. Potency, µM (top dose mostly 32.9 µM), inactives show at the top dose activity, positive = growth rescue, actives largely listed as activators. 0.19% of 330,000 active. AID 485353; further: potency means the concentration at half of the fitted maximal effect; 0% is about no effect; nearly all actives have a fitted effect of over 55% in size
# Cycloheximide cs = affects cycloheximide protein synthesis inhibition readout, counter-screen | max response, % | 12% of 300,000 active | cell reporter, cycloheximide protein synthesis inhibition counterscreen | AID 2314; in the data active means max response mostly above about 13%, no sharp cut-off; inactive means mostly below about 14%; further: read at 38.3 µM for the half of the compounds with a filed dose; 0% is about no effect
# Pf growth 48h = P. falciparum growth inhibition at 48 hours (one generation); P. falciparum luciferase growth in erythrocytes, 48 h; Potency, µM (top dose mostly 28.7 µM), without a hit: at the highest dose activity change, negative = inhibition, actives largely listed as inhibitors; 5.9% of 310,000 active; AID 504832; active means well fitted inhibition curve with a large enough effect; inconclusive means small, poorly fitted or top-dose-only effect, or another doubt; inactive means no such curve, though single readings can be large or run the other way; further: potency means the concentration at half of the fitted maximal effect; on the % scale 0 is the no-effect control and ±100 the full control effect
#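 Luciferase-expressing P. falciparum in infected erythrocytes (2% hematocrit, 0.1% parasitemia final) in RPMI 1640/0.5% Albumax were exposed to compound for 48 hours at 37 C, 5% CO2; growth read as luminescence.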
# Pf growth 96h = P. falciparum growth inhibition at 96 hour, primary screen for plastid delayed-death inhibitors. P. falciparum luciferase reporter growth, 96 h. Potency, µM (series often up to 28.7 µM), inactives show at the highest dose activity change, negative = inhibition, usual class: inhibitors. 6.9% of 320,000 active. AID 504834; active means well fitted inhibition curve with a large enough effect; inconclusive means small, poorly fitted or top-dose-only effect, or another doubt; inactive means no such curve, though single readings can be large or run the other way; further: potency means the concentration at half of the fitted maximal effect; on the % scale 0 is the no-effect control and ±100 the full control effect
#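 Delayed-death screen, second-generation endpoint: infected erythrocytes, 2% hematocrit, 0.05% parasitemia final; 96 hours at 37 C, 5% CO2; luciferase detection reagent; luminescence decrease equals reduced growth.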
# Shiga toxin inh = inhibitors of Shiga toxin in Vero cells. Vero cells, Shiga toxin protein synthesis inhibition reporter. inhibition, % at 38.7 µM. 9.2% of 290,000 active; in the data active means inhibition mostly above about 28%, no sharp cut-off; inactive means mostly below about 43%; further: 0% is about no effect
# NS1 function inh = influenza NS1 inhibition. AID 2326. Potency, µM (series often up to 46.1 µM), without a hit: at the top dose activity, positive = more growth. 0.4% of 270,000 active; further: potency means the concentration at half of the fitted maximal effect; actives are rising curves; nearly all actives have a fitted effect of over 50% in size
#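 S. cerevisiae expressing influenza A NS1, grown in glucose, washed, then diluted 1:100 into pH 6.0 -URA galactose medium with 23 nl compound. Growth recovery read as OD600; NS1-free strain serves as control.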
# The depositor's hits bear a star; i = inactive; ? = inconclusive; / = not tested or not shown; + = active, no number; [ ] = dose if it differs, or a comment. Unless noted, the call rests on the fitted dose curve.
SMILES,SARS PLP yeast,Cycloheximide cs,Pf growth 48h,Pf growth 96h,Shiga toxin inh,NS1 function inh
O=C(Cc1ccc(F)cc1)NCCc1ccccc1,2%,3,/,?,-8,-1%
O=C(N/N=C/c1coc2ccccc2c1=O)c1ccccc1Br,-14%,-2,4%,-14%,-3,-33%
Cc1cc(S(=O)(=O)Nc2nc(CN3CCOCC3)nc3sc4c(c23)CCC4)cc(C)c1C,-3%,/,-3%,5%,/,/
C=CCn1cccc(C(=O)Nc2ccc(C)c(C)c2)c1=O,-4%,45*,91%,165%,107*,-33%
COc1ccccc1CNc1ncc(-c2ccccc2)n1C,5%,21*,-13%,-9%,40*,-4%
Cc1cccc(NC(=S)NC(=O)c2ccc(Br)o2)c1C,-1%,1,-14%,-20%,32,9%
CCCOc1ccc(-c2csc(N)n2)cc1[N+](=O)[O-],-98%,45*,83%,24%,+,-25%
Cc1nc(-c2ccc(F)cc2)c(CC(=O)N2CCN(S(=O)(=O)c3ccccc3Br)CC2)s1,-1%,-3,?,8.3µM*,14,13%
Cc1cccc2cc(CN(CCN3CCCC3)C(=O)NC3CCCCC3)c(=O)[nH]c12,-8%,-2,4.7µM*,?,-17,2%
Cc1ccc(NC(=O)CCN2CCCCC2)cc1,2%,29*,172%,-10%,41*,9%
CCc1ccc(OCC(=O)N2c3ccccc3CCc3ccccc32)cc1,-55%,-3,9.3µM*,i,-6,2%
CCOc1ccc(CNC(=O)c2ccco2)cc1,-3%,20*,46%,31%,40,/
COc1ccccc1N=NC1=C(O)CC(C)(C)CC1=O,-13%,23*,19%,-1%,+,-5%
C=CCOc1ccc(/C(CC)=N/O)c(OC)c1,-4%,13*,8%,/,27,-5%
CCC(C(=O)Nc1ccc(C)cc1)c1ccccc1 (stereo not given),-1%,-3,-2%[5.75 µM],37%,-7,/
Cc1ccc(NC(=O)N2CCCC2C(=O)Nc2ccc3c(c2)OCCO3)cc1 (stereo not given),-18%,2,31%,3%,21,12%
CC(=O)Nc1ccccc1C(=O)C(=O)Nc1cccc(C(=O)N2CCC3(CC2)OCCO3)c1,4%,-1,8%,1.9µM*,-12,/
O=C(NC1CCCC1)c1ccc(Br)o1,-7%,-3,/,-42%,-4,-10%
CCc1ccccc1NC(=S)NC1CC2CCC(C1)N2Cc1ccc(F)cc1 (stereo not given),0%,-2,7.4µM*,-8%,-27,-1%
COc1cc(OC)cc(C(=O)OCC(=O)NC(c2ccccc2)c2ccccc2)c1,-4%,/,-11%,5%,/,/
COC(=O)c1ccc(NC(=O)CSc2nc(C)cc(=O)[nH]2)cc1,2%,-6,/,-14%,-10,7%
O=C(CCNC(=O)C1CCN(S(=O)(=O)c2ccc(F)cc2)CC1)NCCc1ccc(Cl)cc1,1%,-2,21%,?,7,-6%
CCOC(=O)N/N=C/c1ccc(Oc2ccccc2)cc1,11%,41*,?,?,104*,/
CCOC(=O)c1cc2c(=O)n3ccccc3nc2n(CCCOC)c1=NC(=O)c1ccncc1,-1%,-3,-19%,?,-3,6%
O=S(=O)(Nc1ccc(S(=O)(=O)N2CCCCCC2)cc1)c1cccs1,11%,-5,/,?,-4,0%
SMILES,SARS PLP yeast,Cycloheximide cs,Pf growth 48h,Pf growth 96h,Shiga toxin inh,NS1 function inh
COc1cc(NC(=O)CCC(=O)c2cccs2)cc(OC)c1,-1%,6,17%,?,-15,5%
CN(C)S(=O)(=O)c1ccc(NC(=O)CSc2nnc(-c3ccco3)o2)cc1,3%,/,/,/,/,/
Cc1ccccc1C1CC(=O)Oc2cc(C)c(Br)c(C)c21 (stereo not given),/,6,/,/,i,/
Cc1sc2ncnc(SCC(=O)c3ccc(O)cc3O)c2c1C,-2%,4,?,3%,5,-33%
Cc1cccc(NS(=O)(=O)c2cnc(Cl)c(Br)c2)n1,7%,-1,3%,23%,-8,-15%
COc1ccc(Cl)cc1NC(=O)C/C(C)=N/NC(=O)Cc1ccccc1,-2%,15,27%,86%,44*,1%
Cc1nn(C(C)(C)C)c(OC(=O)C2CCCC2)c1S(=O)(=O)c1ccccc1,-25%,-4,57%,10µM*,-27,-69%
CCOc1ccc(NC(=O)N2CCC(C(N)=O)(N3CCCCC3)CC2)cc1,0%,-2,2%,13µM*,-2,-2%
CCOC(=O)c1ccc(Nc2nnc(C(C)(C)C)c(=O)[nH]2)cc1,3%,14,5.2µM*,?,-7,-15%
[O-]/C(=C(\C(=S)Nc1cccc2ccccc12)[n+]1ccccc1)c1cccs1,-1%,19*,-15%,?,32,13%
COc1cc(/C=C2\CCOC2=O)cc(OC)c1OC,2%,2,0%,-17%,-10,3%
CCC1CCc2c(sc(NC(=O)c3cnccn3)c2C(N)=O)C1 (stereo not given),2%,-3,69%,-16%,/,-13%
CC1CCN(C(=O)CN2c3cccc4cccc(c34)S2(=O)=O)CC1,0%,/,10%,0%,/,/
O=S(=O)(Nc1ccc(-c2cn3cccnc3n2)cc1)c1ccccc1,2%,4,?,-24%,10,3%
CC(=O)Nc1ccc(S(=O)(=O)N2CCN(Cc3cccc([N+](=O)[O-])c3)CC2)cc1,-1%,-7,-5%,1.7µM*,-15,-10%
COc1ccc(C(=O)OCCc2sc[n+](CC(=O)c3ccccc3)c2C)cc1,2%,-4,-15%,4%,-4,7%
C=CCNC(=O)C1CCN(c2ccc(S(=O)(=O)N3CCOCC3)cc2Cl)CC1,1%,-3,9.3µM*,261%,-25,3%
COCCCNC(=O)CCc1nnc(Cc2ccc(-c3ccccc3)cc2)o1,0%,0,-22%,?,1,-6%
Cc1cc(N2CCN(C)CC2)ccc1NC(=O)c1cccc(S(=O)(=O)N2CCc3ccccc3C2)c1,-5%,-10,?,10µM*,-42,0%
Cc1nc2ccccc2nc1SCC(=O)c1ccccc1,10%,16,11%,-21%,19,-6%
COCCNC(=O)c1ccc(C2SCC(=O)N2CCc2ccccc2)cc1 (stereo not given),1%,-1,0%,6%,-14,-22%
CSCCC(=O)N1CCC(n2nccc2NC(=O)c2ccc3c(c2)OCO3)CC1,-8%,54*,25%,40%,65*,-7%
Cc1nc(-c2ccccc2O)n(-c2ccccc2)n1,4%,7,/,7%,-11,1%
CC(=O)c1cccc(OCc2cc(C(=O)NCCC3=CCCCC3)no2)c1,-2%,42*,17%,-2%,101*,-15%
